Pf Dd2 inh = blocks growth of Plasmodium falciparum Dd2 parasites. P. falciparum Dd2 growth, SYBR Green, 72 h; stronger effect = lower value. activity change, % at 10 µM. 2.3% of 94,000 active; in the data active means activity change below about -80%; inconclusive means no clear call, values can overlap the other calls
C diff HTS = inhibitors of Clostridium difficile growth; Clostridium difficile clinical isolate growth, OD600, 24 h; stronger effect = lower value; growth activity, negative = inhibition, % at 16 µg/mL (by protocol); 0.25% of 86,000 active; AID 1259249;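 active means mean growth activity at or below -80% and every replicate also at or below -80%; inconclusive means mean at or below -80% but some replicate above -80%; inactive means mean growth activity above -80%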;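 further: 0% = DMSO wells and -100% = levofloxacin 16 µg/mL wells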
T cruzi growth-1 = blocks T. cruzi growth in NIH3T3 culture | T. cruzi beta-gal in NIH3T3, GalScreen luminescence, 90 h | inhibition, % at 8.34 µM | 5.9% of 77,000 active | AID 624255;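 active means mean inhibition above about 93%, with at least 55% of replicates each passing it, limit read from the data, passing the limit was not always enough; inconclusive means only one of those two conditions holds; inactive means neither condition holds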
T cruzi growth-2 = inhibitors of T. cruzi proliferation; T. cruzi beta-gal in NIH3T3, GalScreen luminescence, 90 h; inhibition, % at 8.35 µM; 72% of 5,600 active; shares compounds with T cruzi growth-1;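 active means mean replicate inhibition above about 95% and at least 55% of replicates individually reaching it, limit read from the data; inconclusive means only one of the two criteria is met; inactive means neither criterion is met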
T cruzi growth-3 = inhibitors of T. cruzi proliferation. shares compounds with T cruzi growth-1. T. cruzi beta-gal in NIH3T3, GalScreen luminescence, 90 h. inhibition, % at 2.09 µM. 21% of 5,600 active;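 active means mean inhibition above about 95%, with at least 55% of replicates also reaching it, limit read from the data; inconclusive means meets just one of the two conditions; inactive means meets neither condition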;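 further: plate controls were neutral control median for no effect and positive control median for full effect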
3T3 cytotox = cytotoxicity in mouse NIH/3T3 fibroblasts. cytotoxicity (signal decrease), % at 8.35 µM. 14% of 5,600 active. AID 651742. NIH/3T3 viability, CellTiter-Glo ATP luminescence, 90 h. shares compounds with T cruzi growth-1;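 active means mean signal decrease across replicates above about 35% based on untreated-well scatter, with enough replicates individually passing, limit read from the data; inconclusive means no rule stated though some were filed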;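 further: 0% = median of neutral control wells and 100% = median of positive control wells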
3T3 cytotox 2 = NIH/3T3 (mouse) viability loss; shares compounds with T cruzi growth-1; NIH/3T3 viability, CellTiter-Glo ATP luminescence, 90 h; inhibition, % at 24.9 µM; 56% of 5,600 active; AID 651744;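 active means mean loss of cell viability signal at or above a set limit, and enough replicates individually reaching it; inconclusive means meets only the mean limit or only the replicate share; inactive means meets neither condition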;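 further: 0% = median of neutral control wells and 100% = median of positive control wells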
* hit, by the source's call; ? = inconclusive; / = not tested or not shown; ! = repeats disagree. This is a sample that favours compounds with a hit; in the whole collection about 6.7% have one here.

SMILES | Pf Dd2 inh | C diff HTS | T cruzi growth-1 | T cruzi growth-2 | T cruzi growth-3 | 3T3 cytotox | 3T3 cytotox 2
COc1ccc(C#Cc2ccc3c(c2)[C@H]2[C@H](CCN2C(=O)C2CC2)[C@@H](CO)N3)cc1 | -46 | 15 | 116* | 93 | 36 | 7 | 14
C[C@@H]1CN([C@H](C)CO)C(=O)c2cccc(NC(=O)c3ccncc3)c2O[C@@H]1CN(C)Cc1ccccc1 | 3 | 9 | 35 | / | / | / | /
Cc1ccc(S(=O)(=O)N(C)C[C@H]2OCCCC[C@H](C)Oc3ccc(NC(=O)Nc4c(C)noc4C)cc3C(=O)N([C@H](C)CO)C[C@H]2C)cc1 | -74 | 3 | 11 | / | / | / | /
C[C@@H]1CN([C@@H](C)CO)C(=O)c2cccc(NC(=O)c3nc4ccccc4s3)c2O[C@@H]1CN(C)Cc1ccc(C(=O)O)cc1 | -23 | -4 | 40 | / | / | / | /
C[C@@H]1CCCCO[C@@H](CN(C)CC2CCCCC2)[C@H](C)CN([C@H](C)CO)C(=O)c2cc(NS(=O)(=O)c3ccc(Cl)cc3)ccc2O1 | -75 | -13 | 93 | / | / | / | /
C[C@H]1CCCCO[C@H](CN(C)S(=O)(=O)c2ccccc2)[C@@H](C)CN([C@@H](C)CO)C(=O)c2cc(NC(=O)Nc3ccc(F)cc3)ccc2O1 | -71 | 1 | 106* | 110* | 62 | 11 | 1
CC(C)c1cn([C@H]2C[C@@H]3O[C@@H](CO)CC[C@@H]3O[C@@H]2CCc2ccc(C#CC3CCCCC3)cc2)nn1 | -72 | -10 | / | / | / | / | /
C[C@@H]1CN([C@H](C)CO)C(=O)c2cccc(NC(=O)Nc3ccccc3)c2O[C@@H]1CN(C)C(=O)Nc1ccccc1 | -41 | -12 | 64 | / | / | / | /
CC(=O)N(C)C[C@H]1Oc2cc(C#Cc3cccc(F)c3)ccc2S(=O)(=O)N([C@H](C)CO)C[C@@H]1C | -31 | 5 | 64 | / | / | / | /
O=C(C[C@H]1C=C[C@@H](NC(=O)C2CC2)[C@@H](CO)O1)NCc1ccccc1Cl | -11 | / | 52 | / | / | / | /
C[C@H](CO)N1C[C@H](C)[C@@H](CN(C)Cc2ccncc2)Oc2ccc(NC(=O)Cn3cnnn3)cc2CC1=O | 8 | -4 | 18 | / | / | / | /
COc1ccc(NC(=O)Nc2ccc3c(c2)C(=O)N([C@@H](C)CO)C[C@@H](C)[C@@H](CN(C)S(=O)(=O)c2ccc(OC)cc2)OCCCC[C@@H](C)O3)cc1 | -73 | -6 | 84 | / | / | / | /
O=S(=O)(c1ccccc1)N1CCCCN2[C@H](CO)[C@H](c3ccc(C#Cc4cccnc4)cc3)[C@H]2C1 | -54 | 9 | 109* | 114* | 72 | 20 | 63*
N#Cc1cccc(-c2ccc3c(c2)[C@H]2[C@H](CCN2C(=O)c2ccc4c(c2)OCO4)[C@@H](CO)N3)c1 | -75 | -4 | 97* | 103* | 100* | 10 | 37*
CN(C)C(=O)[C@@H]1[C@@H](CO)[C@@H]2Cn3c(ccc(-c4cncnc4)c3=O)[C@H]1N2C(=O)NC1CCCC1 | / | / | -119 | / | / | / | /
COc1ccccc1C#Cc1ccc([C@H]2[C@@H](C#N)N(C(=O)C3CCC3)[C@@H]2CO)cc1 | -77 | 1 | ? | 106* | 108* | 2 | 96*
C[C@H](CO)N1C[C@H](C)[C@@H](CN(C)C(=O)Nc2ccc3c(c2)OCO3)Oc2ccc(NS(=O)(=O)c3cccs3)cc2CC1=O | 5 | 1 | 30 | / | / | / | /
CNC[C@H]1OCCCC[C@@H](C)Oc2ccc(NS(=O)(=O)c3cn(C)cn3)cc2C(=O)N([C@@H](C)CO)C[C@H]1C | 4 | 4 | 52 | / | / | / | /
C[C@H]1CN([C@@H](C)CO)C(=O)c2cccc(N(C)C)c2O[C@H]1CN(C)Cc1ccc(C(F)(F)F)cc1 | -12 | 3 | 33 | / | / | / | /
C[C@H](CO)N1C[C@H](C)[C@@H](CN(C)Cc2ccccc2)OCCCC[C@H](C)Oc2ccc(NC(=O)Nc3ccc(F)cc3)cc2C1=O | -54 | -9 | 81 | / | / | / | /
COc1ccc(S(=O)(=O)N(C)C[C@@H]2OCCCC[C@@H](C)Oc3ccc(NS(=O)(=O)c4ccc(C)cc4)cc3C(=O)N([C@H](C)CO)C[C@@H]2C)cc1 | -14 | 5 | 57 | / | / | / | /
CCS(=O)(=O)N1[C@H](CO)[C@H](c2ccc(C#CC(C)C)cc2)[C@@H]1C#N | 33 | 0 | 76 | / | / | / | /
Cn1cnc(S(=O)(=O)N2CC[C@H]3[C@H](CO)Nc4ccc(-c5ccccc5)cc4[C@H]32)c1 | 7 | -11 | 101* | 103* | 62 | -14 | 9

Compound activity from PubChem.
